Screens (PubChem BioAssay)
TDP1 cell noCPT: qHTS for Inhibitors of human tyrosyl-DNA phosphodiesterase 1 (TDP1): qHTS in cells in absence of CPT; DT40 Tdp1-/- hTDP1 cells, no CPT, ATP luminescence, 48 h; Potency, µM (top dose mostly 46.2 µM), for inactives: top-dose activity change, negative = growth inhibition, usual class: inhibitors; hit rate 15% among 420,000; AID 686978, 2013; also: potency is read from the fitted curve at half-maximal effect; nearly all actives have a fitted effect of over 55% in size
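Growth kinetics read by CellTiter-Glo luminescence after ≥48 hr at 37 °C. Cells: DT40 Tdp1-/- stably carrying human TDP1, 400 per well, compound exposure in the absence of CPT (DMSO vehicle).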
HT1080 IDH1KD tx: toxicity to HT-1080 IDH1 knockdown cells (counter line); Potency, µM (highest dose often 46.1 µM), inactives show at the highest dose activity, negative = toxicity, usual class: cytotoxic; hit rate 2% among 360,000; AID 686971; HT-1080 IDH1 knockdown viability, ATP luminescence, 48 h;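 also: potency is read from the fitted curve at half-maximal effect; 0% = DMSO wells and -100% = cell-free medium wells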
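CellTiter-Glo luminescence after 48 h compound exposure at 37 degrees C of IDH1-knockdown HT-1080 cells in 5% FBS RPMI. %Activity scaled between DMSO wells and cell-free media wells, with curves fitted and assigned curve classes.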
ELG1 DNA repair: ELG1-dependent DNA repair inhibition | HEK293T ELG1-luciferase reporter, luminescence, 16 h; DNA damage induced by 5-fluorouridine | Potency, µM (titrated, usually from 46.1 µM), for inactives: at the top dose activity change, negative = inhibition, usual class: inhibitors | hit rate 2.3% among 330,000; also: potency is read from the fitted curve at half-maximal effect; nearly all actives have a fitted effect of over 55% in size
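In this reporter screen, reduction of luminescence relative to DMSO vehicle indicated activity. Compounds and 5-fluorouridine were added together to 2,000 cells per well, incubated for 16 hr at 37 °C, then developed with ONE-Glo.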
HT1080NT lethal: kills 2HG-producing HT-1080-NT fibrosarcoma cells. hit rate 1.6% among 360,000. Potency, µM (doses to about 46.1 µM), for the others: at the highest dose activity, negative = less viability, usual class: cytotoxic. AID 686970. HT-1080-NT fibrosarcoma viability, CellTiter-Glo ATP luminescence, 48 h;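 also: NT is the 2HG producing partner of a matched IDH1 knockdown line; potency is read from the fitted curve at half-maximal effect; 0% = DMSO-treated cells and -100% = media-only wells without cells; nearly all actives have a fitted effect of over 55% in size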
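HT-1080-NT; 750 cells/well; 5% FBS RPMI; 48 h compound, 37 degrees C; CellTiter-Glo luminescence; curve fitting and curve-class assignment.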
TDP1 cell CPT: growth inhibition of DT40 Tdp1-/-;hTDP1 cells with camptothecin (screen for TDP1 inhibitors); Potency, µM (doses to about 46.2 µM), for the others: at the highest dose activity change, negative = growth inhibition, hits mostly inhibitors; chicken DT40 Tdp1-/-;hTDP1 cells + 20 nM CPT, ATP luminescence, 48 h; hit rate 12% among 420,000; also: potency is read from the fitted curve at half-maximal effect; nearly all actives have a fitted effect of over 55% in size
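Chicken DT40 Tdp1-/- cells stably complemented with human TDP1 were seeded at 400 cells/well in medium containing 20 nM camptothecin, exposed to pin-transferred compounds, and grown at 37 °C for at least 48 hr. Viability was read as ATP luminescence.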
IL1B secr inh: blocks inflammasome-driven IL-1 beta release; THP-1 LPS/ATP IL-1B secretion, AlphaLISA, 16 h; hits give low values; activity change, % at 57.5 µM; hit rate 4.7% among 360,000; AID 743279; in the data active = activity change below about -50%; inconclusive = mostly about -30% to -49%
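THP-1 cells pretreated 1 hr with compounds (up to 57.5 uM final), then stimulated with LPS (250 ng/mL final) plus ATP (1.25 mM final); secreted IL-1B measured by AlphaLISA after 16 hr, decreased signal indicating inhibition.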
Starred values were filed as active, the others as inactive; [ ] = another dose, or the depositor's remark. This is a sample that favours compounds with a hit; in the whole collection about 19% have one here. Unless noted, calls follow the shape of the dose curve; as a rule, active = well fitted curve in the direction sought with a large enough effect; inconclusive = small, poorly fitted or top-dose-only effect, or another doubt; inactive = no such curve, though single readings can be large; an effect the other way counts as inactive or inconclusive. Unless noted, % is scaled to controls: 0 for no effect and ±100 for the full control effect.

What do the screens show for `COc1ccc(C(=O)Nc2nc3n(n2)C(c2ccc(Cl)cc2)C=C(c2ccccc2)N3)cc1OC` (stereo unspecified)?
TDP1 cell noCPT: 14.6µM*; TDP1 cell CPT: 14.6µM*

How did CC(C)NC(=O)N(C)C[C@@H]1OCc2ccccc2-c2c(n(C)c3ccccc23)C(=O)N([C@@H](C)CO)C[C@@H]1C do in these assays?
TDP1 cell noCPT: inconclusive; HT1080 IDH1KD tx: -1.2%; HT1080NT lethal: 13.6%; TDP1 cell CPT: -19.9%; IL1B secr inh: 40.1

How did O=C(COC(=O)CC(c1ccccc1)c1ccccc1)NCc1ccc(Cl)cc1 do in these assays?
TDP1 cell noCPT: -8.3%; HT1080 IDH1KD tx: -2.0%; ELG1 DNA repair: 16.4µM*; HT1080NT lethal: -0.5%; TDP1 cell CPT: -27.5%; IL1B secr inh: -71.4*

Results for C=Cc1ccc(COc2ccc3oc(-c4ccccc4)c(C(=O)OCC)c3c2)cc1 ?
TDP1 cell noCPT: -5.2%; TDP1 cell CPT: -18.1%

Results for CCOC(=O)C1=CCN(S(=O)(=O)c2ccccc2C)C1c1ccc(F)cc1 (stereo unspecified) ?
TDP1 cell noCPT: inconclusive; HT1080 IDH1KD tx: 0.4%; HT1080NT lethal: 4.0%; TDP1 cell CPT: inconclusive; IL1B secr inh: 11.5

Results for COc1ccc(CCNC(=O)CCCn2c(=O)c3cccn3c3ccccc32)cc1OC ?
TDP1 cell noCPT: 13µM*; TDP1 cell CPT: 16.4µM*

How did O=C(CCC(=O)Nc1ccc(F)cc1)N/N=C/c1cc([N+](=O)[O-])ccc1O do in these assays?
TDP1 cell noCPT: inconclusive; HT1080 IDH1KD tx: -13.6%; ELG1 DNA repair: inconclusive; HT1080NT lethal: -27.3%; TDP1 cell CPT: 0.3%; IL1B secr inh: 23.3

How did O=C(CN1C(=O)NC2(CCOc3ccccc32)C1=O)c1ccc[nH]1 (stereo unspecified) do in these assays?
TDP1 cell noCPT: -12.0%; HT1080 IDH1KD tx: 0.1%; ELG1 DNA repair: 4.3%; HT1080NT lethal: -7.2%; TDP1 cell CPT: 1.4%; IL1B secr inh: 8.6

How did Cc1cccc2cc(CN(CCN(C)C)C(=S)Nc3ccccc3)c(=O)[nH]c12 do in these assays?
TDP1 cell noCPT: inconclusive; HT1080 IDH1KD tx: -19.5%; ELG1 DNA repair: -28.6%; HT1080NT lethal: -13.1%; TDP1 cell CPT: -29.6%; IL1B secr inh: -15.3

How did COc1ccc(CCn2c(S)nc3ccccc3c2=O)cc1 do in these assays?
TDP1 cell noCPT: 19.2%; HT1080 IDH1KD tx: 29.8%; ELG1 DNA repair: 24.5%; HT1080NT lethal: 9.3%; TDP1 cell CPT: -1.2%; IL1B secr inh: 48.1

What do the screens show for `CCOC(=O)c1cnc(Nc2nc3ccccc3o2)nc1CSC(=S)N(CC)CC`?
TDP1 cell noCPT: 0.146µM*; HT1080 IDH1KD tx: 7.9%; ELG1 DNA repair: inconclusive; HT1080NT lethal: 7.9%; TDP1 cell CPT: 0.146µM*; IL1B secr inh: -4.4

What do the screens show for `CC(=O)Nc1ccc(NC(=O)c2ccc(COc3ccccc3Br)o2)cc1`?
TDP1 cell noCPT: 3.7%; HT1080 IDH1KD tx: -25.7%; ELG1 DNA repair: -2.6%; HT1080NT lethal: -22.3%; TDP1 cell CPT: -22.6%; IL1B secr inh: -3.6

Results for C[C@H]1CN([C@@H](C)CO)C(=O)c2cc(Br)cnc2O[C@@H]1CN(C)C(=O)Nc1ccc(C(F)(F)F)cc1 ?
TDP1 cell noCPT: 23.1µM*; HT1080 IDH1KD tx: -4.3%; HT1080NT lethal: -11.8%; TDP1 cell CPT: 20.6µM*; IL1B secr inh: 3.7

What do the screens show for `CCOC(=O)C1=CCN(S(=O)(=O)c2ccc(C)cc2)C1c1ccc(CC)cc1` (stereo unspecified)?
TDP1 cell noCPT: 18.4µM*; HT1080 IDH1KD tx: inconclusive; HT1080NT lethal: inconclusive; TDP1 cell CPT: inconclusive; IL1B secr inh: 0.0

What do the screens show for `COc1ccc(F)cc1-c1cc(NC=O)c2ncc(-c3cc(OC)c(OC)c(OC)c3)n2c1`?
TDP1 cell noCPT: 3.26µM*; HT1080 IDH1KD tx: inconclusive; HT1080NT lethal: inconclusive; TDP1 cell CPT: 2.31µM*; IL1B secr inh: 121.3

What do the screens show for `CN(Cc1ccc(F)cc1)C(=O)c1cc(COc2ccc(-n3cncn3)cc2)on1`?
TDP1 cell noCPT: 16.4µM*; HT1080 IDH1KD tx: -5.4%; ELG1 DNA repair: -17.6%; HT1080NT lethal: -11.2%; TDP1 cell CPT: 23.1µM*; IL1B secr inh: -9.2

How did CCO[C@H]1C[C@@H](c2ccc(CC)cc2)N(S(=O)(=O)c2ccc(C)cc2)C2CC(c3ccc(CC)cc3)N(S(=O)(=O)c3ccc(C)cc3)CC21 (stereo partly specified) do in these assays?
TDP1 cell noCPT: inconclusive; HT1080 IDH1KD tx: -0.8%; HT1080NT lethal: 11.9%; TDP1 cell CPT: inconclusive; IL1B secr inh: 4.7

How did CC(=O)N[C@H](Cc1c[nH]c2ccccc12)C(N)=O do in these assays?
TDP1 cell noCPT: -1.7%; TDP1 cell CPT: 2.7%

How did COc1ccc(NC(=O)C2(C)CCN2Cc2ccc(OC)c3ccccc23)cc1OC (stereo unspecified) do in these assays?
TDP1 cell noCPT: 23.1µM*; HT1080 IDH1KD tx: 23.1µM*; HT1080NT lethal: inconclusive; TDP1 cell CPT: inconclusive; IL1B secr inh: -26.2

What do the screens show for `C#Cc1cccc(C(=O)NCc2nc(-c3ccccc3NC(C)=O)oc2C)c1`?
TDP1 cell noCPT: -8.1%; TDP1 cell CPT: -0.1%[9.04 µM]

What do the screens show for `Clc1cnc(Nc2cccnc2)c(Cl)c1`?
TDP1 cell noCPT: -17.2%; HT1080 IDH1KD tx: 14.6%; ELG1 DNA repair: 4.5%; HT1080NT lethal: 13.6%; TDP1 cell CPT: 9.0%; IL1B secr inh: -1.3

What do the screens show for `O=C(Nc1nc2n(n1)C(c1ccc(F)cc1)C=C(c1ccccc1)N2)c1ccco1` (stereo unspecified)?
TDP1 cell noCPT: 23.1µM*; TDP1 cell CPT: 16.4µM*

What do the screens show for `COc1cccc(OCc2cc(C3Nc4ccccc4C(=O)N3Cc3ccco3)ccc2OC)c1` (stereo unspecified)?
TDP1 cell noCPT: inconclusive; HT1080 IDH1KD tx: -0.4%; ELG1 DNA repair: inconclusive; HT1080NT lethal: -0.7%; TDP1 cell CPT: inconclusive; IL1B secr inh: -27.3

Results for CC1=NN(c2nc3ccccc3[nH]2)C(=O)/C1=C/N(C)C ?
TDP1 cell noCPT: inconclusive; HT1080 IDH1KD tx: 2.91µM*; ELG1 DNA repair: 22.2%; HT1080NT lethal: 20.6µM*; TDP1 cell CPT: 4.61µM*; IL1B secr inh: 16.3
